Values joined by “and” are separate entries in the source; they are usually repeats but may differ in a detail not shown here. Equal entries are not always repeated. Active and inactive are the calls of the source. How the source made its calls: active means hit-call score of the fitted dose curve at least 0.9, where 1 is the maximum; inactive means score below 0.9.

The nature of assay [1]: BSK_BT_PBMCCytotoxicity: PBMC Cytotoxicity Assessment in the BioMAP Diversity Plus: BT Assay (AID 2284225).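 Further: PBMC viability measured by Alamar Blue dye reduction fluorescence.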 The following applies: primary human B cells with PBMC. Put shortly:
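PBMC (75,000/well) pretreated with compound 1 h, then activated with SEB and TSST-1 (20 ng/mL each final), incubated 90 h; Alamar Blue added 6 h, fluorescence read at 546/580 nm. Fitted relative to DMSO.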

Read-out in assay [2]: Secreted IgG (sIgG), gene 3500
The assay is described as follows: BSK_BT_sIgG: BioMAP Diversity Plus: BT Assay for Secreted IgG (sIgG) Biomarker Activity (AID 2284226). The following applies: primary human B cells with PBMC. The essentials:
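Read-out: ELISA for secreted IgG after 24 h of chemical exposure in a B cell plus PBMC co-culture. Values reflect upward-direction fitting against DMSO negative controls.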

A short description of assay [3]: BSK_BT_Bcell_Proliferation: Viability Assessment in the BioMAP Diversity Plus: BT Assay for B cell Proliferation (AID 2284227). The following applies: primary human B cells with PBMC. Put shortly:
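Using a human primary B cell–PBMC co-culture, the assay measures total protein by sulforhodamine B absorbance as a gauge of proliferation after 72 h. Analysis followed the positive fitting direction with DMSO as baseline.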

Read-out in assay [4]: Interleukin 6 (IL6), IL6 (gene 3569)
The assay is described as follows: BSK_BT_xIL6: BioMAP Diversity Plus: BT Assay for Interleukin 6 (IL6) Biomarker Activity (AID 2284228). The following applies: primary human B cells with PBMC. Put shortly:
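Human B cell/PBMC co-culture; secreted IL-6 quantified by Luminex xMAP 24 h after chemical dosing, fitted relative to DMSO. Parallel PBMC viability by Alamar Blue after 1 h pretreatment, 20 ng/mL SEB and TSST-1, 90 h incubation.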

Read-out in assay [5]: Interleukin 17A (IL17A), IL17A (gene 3605)
The assay is described as follows: BSK_BT_xIL17A: BioMAP Diversity Plus: BT Assay for Interleukin 17A (IL17A) Biomarker Activity (AID 2284229). The following applies: primary human B cells with PBMC. Put shortly:
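Co-culture of human B cells and PBMC, dosed for 24 h in 96-well format. Secreted IL-17A measured with Luminex xMAP; gain-direction fitting against DMSO as baseline.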

Read-out in assay [6]: Tumor necrosis factor (Homo sapiens) (UniProt P01375)
The assay is described as follows: BSK_BT_xTNFa: BioMAP Diversity Plus: BT Assay for Tumor necrosis factor alpha (TNF-alpha) Biomarker Activity (AID 2284230). The following applies: primary human B cells with PBMC. The essentials:
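Endpoint derived in the positive direction versus DMSO vehicle. Cells: B cells together with PBMC, exposed 24 h before TNF-alpha in the medium was read on the Luminex xMAP platform.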

Read-out in assay [7]: Collagen I, COL1A1 (gene 1277)
Put plainly: BSK_MyoF_CollagenI: BioMAP Diversity Plus: MyoF Assay for Collagen I Biomarker Activity (AID 2284238). The conditions noted are these: primary human lung fibroblasts. The essentials:
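Primary human lung fibroblasts (MyoF system) treated 24 h; Collagen I quantified by ELISA and fitted in positive direction against DMSO. Parallel SRB total-protein staining assessed overt cytotoxicity.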

Read-out in assay [8]: Collagen III, COL3A1 (gene 1281)
The assay is described as follows: BSK_MyoF_CollagenIII: BioMAP Diversity Plus: MyoF Assay for Collagen III Biomarker Activity (AID 2284239). The following applies: primary human lung fibroblasts. Put shortly:
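Primary human lung fibroblasts (BioMAP MyoF system) exposed 24 h. Collagen III measured by ELISA; positive-direction fit relative to DMSO.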

Read-out in assay [9]: Interleukin 17F (IL17F), IL17F (gene 112744)
The assay is described as follows: BSK_BT_xIL17F: BioMAP Diversity Plus: BT Assay for Interleukin 17F (IL17F) Biomarker Activity (AID 2284243). The conditions noted are these: primary human B cells with PBMC. The essentials:
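Human PBMC co-cultured with B cells, compound exposure 24 h; secreted IL-17F quantified by Luminex xMAP, referenced to DMSO control. PBMC viability measured in parallel by Alamar Blue reduction.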

Read-out in assay [10]: Actin alpha 1 (ACTA1), ACTA1 (gene 58)
The assay is described as follows: BSK_MyoF_ACTA1: BioMAP Diversity Plus: MyoF Assay for Actin alpha 1 (ACTA1) Biomarker Activity (AID 2284244). The following applies: primary human lung fibroblasts. Put shortly: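 Lung fibroblasts, human primary, 24 h compound exposure → a-SMA ELISA. Positive-direction fit vs DMSO control.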

Read-out in assay [11]: Interleukin 2 (IL2), IL2 (gene 3558)
Put plainly: BSK_BT_xIL2: BioMAP Diversity Plus: BT Assay for Interleukin 2 (IL2) Biomarker Activity (AID 2284245). The following applies: primary human B cells with PBMC. The essentials:
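B cell + PBMC co-culture (human primary), compound added, 24 h incubation; secreted IL-2 measured multiplexed on Luminex xMAP; gain-of-signal fit vs DMSO.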

Read-out in assay [12]: Basic fibroblast growth factor (bFGF), FGF2 (gene 2247)
Put plainly: BSK_MyoF_bFGF: BioMAP Diversity Plus: MyoF Assay for Basic fibroblast growth factor (bFGF) Biomarker Activity (AID 2284246). The conditions noted are these: primary human lung fibroblasts. The essentials:
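ELISA-measured bFGF level serves as the read-out, taken 24 h after chemical dosing of human lung fibroblasts. Values represent signal gain over the DMSO negative control.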

Read-out in assay [13]: Collagen IV, COL4A1 (gene 1282)
The assay is described as follows: BSK_MyoF_CollagenIV: BioMAP Diversity Plus: MyoF Assay for Collagen IV Biomarker Activity (AID 2284247). The following applies: primary human lung fibroblasts. The essentials:
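Steps: dose human lung fibroblasts; culture 24 h; quantify Collagen IV by ELISA; fit increase versus DMSO control. Parallel SRB total-protein staining (0.1% SRB after 10% TCA fixation, 560 nm) tracks overt cytotoxicity.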

Read-out in assay [14]: Monokine induced gamma interferon (MIG), CXCL9 (gene 4283)
Put plainly: BSK_KF3CT_MIG: BioMAP Diversity Plus: KF3CT Assay for Monokine induced gamma interferon (MIG) Biomarker Activity (AID 2284248). The conditions noted are these: primary human keratinocytes with fibroblasts. Put shortly: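 Human keratinocyte–foreskin fibroblast co-culture; MIG measured by ELISA 24 h after chemical dosing, fitted upward versus DMSO. Cytotoxicity was assessed in parallel cultures by SRB total-protein staining read at 560 nm.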

Read-out in assay [15]: Vascular cell adhesion molecule 1 (VCAM1), VCAM1 (gene 7412)
The assay is described as follows: BSK_BF4T_VCAM1: BioMAP Diversity Plus: BF4T Assay for Vascular cell adhesion molecule 1 (VCAM1) Biomarker Activity (AID 2284249). The following applies: primary human bronchial epithelial cells with fibroblasts. Put shortly: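 Human bronchial epithelial cell and dermal fibroblast co-culture exposed 24 h. VCAM-1 measured by ELISA; parallel SRB total-protein staining for cytotoxicity. Fitted in positive direction relative to DMSO.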

Read-out in assay [16]: Vascular cell adhesion molecule 1 (VCAM1), VCAM1 (gene 7412)
The assay is described as follows: BSK_MyoF_VCAM1: BioMAP Diversity Plus: MyoF Assay for Vascular cell adhesion molecule 1 (VCAM1) Biomarker Activity (AID 2284231). The following applies: primary human lung fibroblasts. Put shortly: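 Primary human lung fibroblasts (BioMAP MyoF system) dosed with chemical, VCAM-1 measured by ELISA 24 hours later. Fitted in the positive direction against DMSO; parallel SRB staining assessed cytotoxicity.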

Sequence of Tumor necrosis factor (Homo sapiens) (P01375 whole entry, looked up): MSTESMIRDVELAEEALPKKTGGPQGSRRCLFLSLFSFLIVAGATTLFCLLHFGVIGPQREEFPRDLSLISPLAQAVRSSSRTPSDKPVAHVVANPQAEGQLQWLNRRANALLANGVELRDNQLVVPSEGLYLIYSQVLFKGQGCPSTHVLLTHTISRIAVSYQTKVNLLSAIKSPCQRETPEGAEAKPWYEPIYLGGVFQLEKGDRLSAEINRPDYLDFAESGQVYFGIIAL

Take `O=C=NCc1cccc(CN=C=O)c1`: the outcome in assay [1], in assay [2], in [3], in assay [4], in assay [5] and in assay [6] was inactive. Moreover, the result in assay [7], in [8], in assay [9], in assay [10], in assay [11] and in assay [12] was inactive. In assay [13], the outcome was inactive.
A word on the AC50: it is the concentration giving half of the maximal activity seen. Regarding `C[C@]12CC[C@H]3C(=CCc4cc(O)ccc43)[C@@H]1CCC2=O`, the outcome in [1], in [4], in assay [6], in assay [7], in assay [8] and in assay [10] was inactive. The outcome in assay [11] and in assay [13] was inactive. Further, the AC50 in assay [2] was 29.1 µM (active); in assay [3], 26.1 µM (active); in assay [9], 20 µM (active).
For `O=C1C=CC(=O)N1c1ccc(Cc2ccc(N3C(=O)C=CC3=O)cc2)cc1`, the AC50 in assay [1] was 4.43 µM (active); in [2], 2.18 µM (active); in [3], 3.64 µM (active); in [4], 3.09 µM (active); in [5], 1.99 µM (active); in [6], 4.89 µM (active). In addition, the concentration at half-maximal activity (AC50) in [7] is 2.69 µM (active); in assay [8], 3.46 µM (active); in [9] it was 2.45 µM (active); in assay [10], 2.79 µM (active); in assay [11], 4.5 µM (active); in assay [13], 1.99 µM (active).
As for `O=C(Cl)C(F)(F)C(F)(F)C(F)(F)C(F)(F)C(F)(F)C(F)(F)F`, the result in assay [1], in assay [2], in assay [3], in assay [4], in [6] and in [7] was inactive. The result in [8], in assay [9], in assay [10], in assay [11], in assay [12] and in assay [13] was inactive. Further, the outcome in assay [14] and in assay [15] was inactive.
As for `Cc1cc(O)c(C(C)(C)C)cc1C(C)(C)C`, the AC50 in [1] was 26.5 µM (active); in assay [2] it was 12.9 µM (active); in [3], 26.1 µM (active); in [4], 17.2 µM (active); in assay [6], 33.3 µM (active); in [7] it was 4.19 µM (active). Moreover, the AC50 in assay [8] is 5.41 µM (active); in assay [9] it was 27.3 µM (active); in assay [10] it was 3.74 µM (active); in assay [11] it was 31.2 µM (active); in [13], 4.74 µM (active).
For `NS(=O)(=O)C(F)(F)C(F)(F)C(F)(F)C(F)(F)C(F)(F)C(F)(F)F`, the result in assay [1], in [2], in assay [3], in [4], in [6] and in assay [7] was inactive. For the same compound, the outcome in [8], in assay [9], in assay [10], in assay [11] and in [14] was inactive. Besides, the AC50 is 25.5 µM (active) and 20.4 µM (active) in assay [13]; 19.8 µM (active) and 21.1 µM (active) in assay [15].
In the case of `CCOC(=O)CC(=O)C(F)(F)C(F)(F)F`, the outcome in assay [1], in assay [2], in assay [3], in assay [4], in assay [6] and in [16] was inactive. The result in assay [7], in [8], in assay [9], in assay [10], in assay [11] and in assay [13] was inactive. The outcome in assay [14] and in [15] was inactive.

For the origin of these results see PubChem BioAssay (EPA / NIEHS).
